This is a sample that favours compounds with a hit; in the whole collection about 1.3% have one here.
3CLpro inhibitor = SARS-CoV 3CLpro protease inhibitors, primary screen, biochemical, quenched FRET; inhibition, % at 6 µM; recombinant SARS-CoV 3CLpro, quenched FRET peptide cleavage; 290,000 tested, 0.14% active; AID 1706, 2009; in the data active = inhibition above about 12%
Sa ugtP lethal = growth inhibition of ugtP-null S. aureus, primary screen, RN4220 ugtP deletion, OD600. 330,000 tested, 0.54% active. growth inhibition, % (no concentration beside the values). 16 h; in the data active = growth inhibition above about 68%;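 also: plate controls were untreated wells for no effect and antibiotic for full effect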
RN4220 kill = growth inhibition of S. aureus RN4220, primary screen, OD600; 16 h; inhibition, % (test concentration not listed); 330,000 tested, 0.33% active; AID 1259311, 2017; in the data active = inhibition above about 85%;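 also: plate controls were untreated cells for no effect and reference antibiotic for full effect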
CCHFV vOTU inh = CCHFV vOTU protease inhibitors, primary screen, biochemical, Pep-AMC substrate, fluorescence | Crimean-Congo hemorrhagic fever virus L polyprotein viral ovarian tumor (vOTU) protease … | inhibition, % at 11.5 µM | 370,000 tested, 0.55% active | AID 651958, 2012; in the data active = inhibition above about 30%; also: 0% = vehicle wells with enzyme and 100% = no enzyme wells
MazEF act = activators of E. coli MazEF toxin-antitoxin RNase, primary screen, biochemical, fluorescence, uHTS; Endoribonuclease toxin MazF (Escherichia coli (strain K12)), P0AE70; FAM/BHQ RNA-DNA oligo cleavage fluorescence, 5 h; activation, % at 20 µM; 350,000 tested, 0.32% active; in the data active = activation above about 50%
Target sequence (P0AE70 whole entry, looked up): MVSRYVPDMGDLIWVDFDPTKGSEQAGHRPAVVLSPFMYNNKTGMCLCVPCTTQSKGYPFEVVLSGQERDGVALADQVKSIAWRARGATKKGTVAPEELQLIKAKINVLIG
Mtb betalactam = beta-lactam sensitization of Mtb H37Rv, H37Rv | inhibition, % at 25 µM | M. tuberculosis H37Rv growth with meropenem, percent inhibition | AID 434955, 2010 | 330,000 tested, 0.27% active; call rule not given here;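 also: growth measured after seven days incubation then overnight dye step; 0% = bacteria only wells and 100% = bacteria with antibiotic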
Active calls of the source: *; nt = no result given; + = active, no number.

SMILES	3CLpro inhibitor	Sa ugtP lethal	RN4220 kill	CCHFV vOTU inh	MazEF act	Mtb betalactam
CCc1ccc2c(c1)/C(=C/C(=O)c1cccs1)C(=O)N2	0.3	97.1*	97.0*	-6.2	2.9	100.0
Nc1c(Cl)ncnc1NN=Cc1ccc2ccccc2n1	nt	-21.7	-15.2	nt	nt	nt
CCCCNS(=O)(=O)c1ccc2nc(SCC(=O)Nc3sccc3C#N)[nH]c2c1	5.8	-4.5	-0.3	29.6*	5.2	0.6
O=Cc1cc2ccccc2nc1SCc1ccc(Cl)c(Cl)c1	9.1	99.3*	56.1	5.5	1.7	4.3
COc1ccc(C2C(C(=O)c3cccs3)=C(O)C(=O)N2c2nnc(C)s2)cc1OC (configuration not stated)	-1.2	3.9	2.0	nt	69.0*	-2.5
CC(C)(C)c1nnc(N/N=C/c2cc(Br)ccc2O)n(N)c1=O	2.8	nt	nt	2.4	10.8	5.0
O=C(NNC(=O)c1ccc(NC(=O)c2ccccc2)cc1)c1ccc(F)cc1	-3.9	1.7	4.9	21.6	-10.9	-5.3
COc1ccc([N+](=O)[O-])cc1NC(=O)Nc1ccccc1	1.9	83.4*	95.2*	3.1	8.7	-2.1
CCn1c(COc2cccc3ccccc23)nnc1SCC(=O)OC1CCCCC1	0.4	99.1*	99.1*	-14.4	-1.2	99.2
Cc1c(C(=O)Nc2ccc3c(c2)OCO3)sc2nc(-c3ccccc3)cn12	1.3	0.6	2.0	-11.2	65.7*	0.1
CCN1/C(=C/C=C/c2oc3ccc4ccccc4c3[n+]2CC)Oc2ccc3ccccc3c21	-37.4	99.3*	98.4*	nt	-905.3	96.2
Cc1cccn2c(=O)c3cc(C(=O)NCc4ccco4)c(=N)n(CCc4ccccc4)c3nc12	2.6	0.8	0.4	-144.9	54.0*	63.7
CC(C)CCN1C(=O)c2ccc(C(=O)Nc3cc(C(=O)O)cc(C(=O)O)c3)cc2C1=O	3.0	9.8	6.4	10.7	2.0	-3.8
COc1ccc(C=NNC(=O)c2ccoc2C)cc1OC	nt	3.9	-2.2	nt	nt	nt
O=C1NC(=S)SC1=Cc1ccccc1Cl	nt	99.9*	98.4*	11.1	1.4	nt
CC(=NNC(=O)c1nnn(-c2nonc2N)c1COc1ccccc1)c1ccc(O)cc1	nt	-0.7	-0.6	nt	nt	nt
CCOC(=O)c1cc2c(C(F)(F)F)cc(-c3ccccc3)nc2o1	1.0	4.7	-1.7	-10.2	4.0	-1.3
O=C(Nc1ccc(F)cc1F)Nc1csc2ccccc12	3.3	-45.0	-3.2	9.6	2.7	100.0
COCCCn1c(=O)/c(=C\c2ccccc2OC(F)F)s/c1=C(/C#N)C(=O)NC(C)C	4.2	nt	nt	-0.2	303.4*	3.1
CC(CC(=O)Nc1ccc2ccccc2c1)=NNC(=O)c1ccc(O)c(O)c1	nt	-12.1	9.2	nt	nt	nt
O=S(=O)(c1ccccc1S(=O)(=O)N1CCCCC1)N1CCCCC1	-1.5	-10.1	0.8	nt	-12.6	-2.7
CCCc1nnc(NC(=O)c2c(O)c3cccc4c3n(c2=O)CCC4)s1	nt	95.7*	88.4*	nt	nt	3.5
Cc1cccc(Nc2nc(N)c([N+](=O)[O-])c(NCCO)n2)c1	-4.7	nt	nt	5.6	7.9	82.0
O=C(Nc1ccc(F)c(Cl)c1)Nc1csc2ccccc12	-0.1	100.2*	100.0*	11.9	19.5	96.1
N=c1c(C(=O)NCc2ccco2)cc2c(=O)n3ccccc3nc2n1Cc1ccc(Cl)cc1	-5.4	2.8	6.0	-40.9	-16.4	18.3
Cc1ccsc1C=NNC(=O)c1cccnc1	nt	1.7	0.3	nt	nt	nt

Screening data (PubChem BioAssay)
